The source of these data is PubChem BioAssay.

Values joined by “and” are separate entries in the source; they are usually repeats but may differ in a detail not shown here. Identical values can stand only once. Records with an inconclusive call do not appear. Active and inactive are the calls of the source. Unless noted, how the calls were made is not given here.

The nature of experiment [1]: circadian clock period modulators, cell-based, LOPAC library, luminescence reporter (AID 2774).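 Further: values are relative to mean of DMSO wells on each plate.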 The note with it: circadian reporter cells, at 7 µM, actives lie on both sides.
In experiment [2] the test system is Hepatitis C virus NS3 helicase. Put plainly: HCV NS3 helicase inhibitors, primary screen, biochemical, fluorescence polarization, LOPAC1280 library (AID 687035; in the data active means inhibition above about 37%). The settings on record: Purified HCV NS3 helicase, Cy5-dT15 ssDNA binding fluorescence polarization; stronger effect = higher value; concentration not given here. A general note: Polarisation of emitted light reports the rotation of a fluorescent probe.

Experiment [3] can be described thus: Cy5 fluorescence quenching or enhancement artefacts, artefact control for HCV NS3 helicase inhibitor project, biochemical, LOPAC1280 (AID 687037). The note with it: Cy5-DNA-NS3h complex fluorescence interference counterscreen. Background: A counterscreen serves to expose hits that act by an unwanted route or on another target.
Experiment [4] relates to Aerobactin synthetase IucA (Klebsiella pneumoniae). Put plainly: IucA aerobactin synthetase inhibitors, biochemical, Tocris library, absorbance (AID 1345561).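 Further: 100% = enzyme without compound and 0% = no enzyme.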 The note with it: purified IucA enzyme assay, absorbance (OD) read-out; stronger effect = lower value;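 tested at 8 µM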.
In experiment [5] the test system is Aerobactin synthetase IucA (Klebsiella pneumoniae, hypervirulent). The experiment can be described thus: IucA enzyme inhibition, biochemical, LOPAC library, absorbance readout (AID 1346212).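 Further: 100% = no compound wells and 0% = no enzyme wells.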 The settings on record: IucA enzyme assay, absorbance (OD) readout; stronger effect = lower value;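 tested at 8 µM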.
Experiment [6] in a line: growth inhibition of DIPG glioma cells, dose response, cell-based, SU-DIPG-XVII, MIPE5.0, CellTiter-Glo, qHTS (AID 1347060; cut-off not given, nearly all actives have AC50 up to about 26 µM). The note with it: SU-DIPG-XVII viability, CellTiter-Glo ATP luminescence. (In general: In ATP-based viability assays light output follows the ATP content of the culture.)
A short description of experiment [7]: growth inhibition of DIPG glioma cells, dose response, cell-based, JHH-DIPG-1, MIPE4.0, CellTiter-Glo, qHTS (AID 1347062; cut-off not given, nearly all actives have AC50 up to about 27 µM). The note with it: JHH-DIPG-1 viability, CellTiter-Glo ATP luminescence.
The nature of experiment [8]: growth inhibition of DIPG glioma cells, dose response, cell-based, SU-DIPG-XIII, MIPE5.0, CellTiter-Glo, qHTS (AID 1347064; cut-off not given, nearly all actives have AC50 up to about 23 µM). The note with it: SU-DIPG-XIII viability, CellTiter-Glo ATP luminescence.
A short description of experiment [9]: viability loss in pontine glioma line – cell-based, SU-DIPG-XXV, MIPE5.0, CellTiter-Glo, qHTS, dose response (AID 1347065; cut-off not given, nearly all actives have AC50 up to about 26 µM;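 further: cells exposed to compound for 48 hours before ATP readout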). The settings on record: CellTiter-Glo ATP luminescence.
A short description of experiment [10]: SU-DIPG-VI glioma cell viability, MIPE4.0 library, CellTiter-Glo luminescence, qHTS (AID 1347066; cut-off not given, nearly all actives have AC50 up to about 30 µM;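 further: cells exposed to compound for 48 hours before readout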). The settings on record: CellTiter-Glo ATP luminescence.
Experiment [11] in a line: JHH-DIPG-1 glioma cell viability, MIPE5.0 library, CellTiter-Glo luminescence, qHTS (AID 1347067; cut-off not given, nearly all actives have AC50 up to about 26 µM;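 further: cells exposed to compound for 48 hours before readout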). The note with it: JHH-DIPG-1 glioma viability, CellTiter-Glo ATP luminescence.
A short description of experiment [12]: SU-DIPG-XXV glioma cell viability, MIPE5.0 library, qHTS (AID 1347068; cut-off not given, nearly all actives have IC50 up to about 30 µM).
The nature of experiment [13]: sensitizers of A549 cells to miR-34 induction, primary screen, imaging, A549 dox-inducible miR-34, nuclei and caspase counts (AID 1347080;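 active means compounds whose cell count with miR-34 switched on is under 0.7 times the count with it off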). The settings on record: A549 miR-34 inducible, Hoechst nuclei count, 48 h.
Experiment [14] can be described thus: inhibitors of Cryptococcus chitosan production, flow cytometry, Cibacron Brilliant Red staining (AID 1347148).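 Further: compound exposure lasted three days at 37 degrees C.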 The settings on record: Cryptococcus neoformans chitosan, stronger effect = lower value; at 10 µM unless noted.
Experiment [15] is described as follows: phospholipid biosynthesis inhibitors in animal cells, primary screen, cell-based, LOPAC library, screen 4 (AID 1347384). The settings on record: phospholipid biosynthesis inhibition screen, at 10 µM.
Experiment [16] in a line: viability rescue of complex I mutant cybrids, primary screen, cell-based, galactose medium, ATP luminescence (AID 1645843;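 active means z-score of at least 1.8 in each of two replicates, scored against plate mean and spread of sample wells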;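 further: positive z means more ATP and so rescue of galactose-driven cybrid death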). The settings on record: complex I mutant cybrid cells, 72 h, stronger effect = higher value.
Experiment [17] in a line: growth inhibition of DIPG glioma cells, dose response, cell-based, SU-DIPG-IV, MIPE4.0, CellTiter-Glo, qHTS (AID 1347063; cut-off not given, nearly all actives have AC50 up to about 30 µM;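 further: compound exposure lasted 48 hours before the viability readout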). The note with it: SU-DIPG-IV viability, CellTiter-Glo ATP luminescence.
The mark [18] stands for this setting: measured here: relative caspase fold change +Dox/-Dox.
Setting [19] is: measured here: total cells with miR-34 induction, stronger effect = lower value.
[20] abbreviates: measured here: total cells without miR-34 induction.
The mark [21] stands for this setting: stronger effect = lower value, cell number ratio, induced over uninduced.

For `COC(=O)[C@@H](N)CCCN=C(N)N[N+](=O)[O-]`, the period change in [1] is -0.07 h (inactive). The inhibition – broadly, the relative decrease from the control value, in per cent – in experiment [2] was -2% (inactive). Besides, the fluorescence ratio (interference) in experiment [3] is 1 (inactive). The remaining activity – broadly, the signal under treatment as a percentage of the control signal – was 81.5% (inactive) in [4] and 117% (inactive) in [5]. Further, the compound was called inactive in experiment [6], in experiment [7], in [8], in experiment [9], in [10] and in experiment [11]. Also, the result in [12] and in experiment [15] was inactive. The fold change is 1.06 (inactive) and 1.11 (inactive) and 0.952 (inactive) in experiment [13] (stronger effect = lower value); 1.8 and 0.812 and 0.955 in [13] (setting [18]). The cell count in [13] (setting [19]) is 11200 and 5930 and 8740; in experiment [13] (setting [20]), 10600 and 5320 and 9180. The fold fluorescence in experiment [14] is 4.22 [at 214.4 µM] (inactive). Also, the z-score in [16] is 0.23 (inactive) and 0.29 (inactive).

As to `C[C@H](N)Cn1ccc2cc(F)c(Cl)cc21`, the remaining activity in experiment [4] is 103% (inactive). Also, the values for the fold change in [13] (setting [21]) and in experiment [13] (setting [18]) were 0.874 (inactive) and 1.05, respectively. For the same compound, the figures for the cell count in experiment [13] (setting [19]) and in experiment [13] (setting [20]) were 7990 and 9140, respectively. The z-score in experiment [16] was -0.575 (inactive).

As for `O=c1ccc2[nH]cc(C3=CCNCC3)c2[nH]1`, the remaining activity in experiment [4] was 123% (inactive). For the same compound, the fold change in experiment [13] (stronger effect = lower value) was 0.986 (inactive); in experiment [13] (setting [21]), 0.934 (inactive); in [13] (setting [18]), 2.8 and 0.965. Further, the cell count is 10100 and 7840 in experiment [13] (setting [19]); 10200 and 8390 in experiment [13] (setting [20]). Also, the result in experiment [15] was inactive. Besides, the z-score in [16] is 0.725 (inactive) and 0.015 (inactive).

For the compound `CCCN[C@@H]1CCc2c(OC)cccc2[C@@H]1C`, the remaining activity in experiment [4] was 99.1% (inactive). Also, the results for the fold change in [13] (setting [21]) and in experiment [13] (setting [18]) were 0.939 (inactive) and 1.14, respectively. Moreover, the cell count in experiment [13] (setting [19]) worked out at 8780; in [13] (setting [20]), 9360. For the same compound, in [16], the z-score is 0.12 (inactive).

Consider `CC(=O)N(C)c1cccc(-c2ccnc3c(C(=O)c4cccs4)cnn23)c1`, for which the remaining activity in experiment [4] was 110% (inactive). In addition, the call in [7], in experiment [17] and in experiment [10] was inactive. Besides, the fold change in experiment [13] (stronger effect = lower value) is 0.919 (inactive); in [13] (setting [18]) it was 1.18. Also, the cell count is 6530 in experiment [13] (setting [19]) and 7110 in experiment [13] (setting [20]). Besides, in experiment [16], the z-score is 2.35 (active).

For `O=C1C2CCN(CC2)C1(CO)CO`, in experiment [4], the remaining activity is 120% (inactive). Besides, the fold change in [13] (stronger effect = lower value) is 1.16 (inactive) and 0.936 (inactive) and 0.92 (inactive); in [13] (setting [18]), 1.5 and 1.74 and 0.604. In addition, the cell count in experiment [13] (setting [19]) was 4350 and 5660 and 9650; in [13] (setting [20]), 3770 and 6050 and 10500. In addition, in [14], the fold fluorescence was 9.13 [at 269.9 µM] (inactive). Also, in experiment [16], the z-score is -0.76 (inactive).

Consider `C[C@H](NC[C@H](O)CP(=O)(O)CC1CCCCC1)c1ccc(Cl)c(Cl)c1`, for which, in [4], the remaining activity is 121% (inactive). Moreover, the fold change in [13] (setting [21]) was 0.971 (inactive); in experiment [13] (setting [18]) it was 0.73. In addition, the cell count in experiment [13] (setting [19]) worked out at 10100; in [13] (setting [20]), 10400. In addition, in experiment [16], the z-score is 0.2 (inactive).

Regarding `CNCCc1cnc[nH]1`, in experiment [4], the remaining activity was 101% (inactive). The fold change is 0.965 (inactive) in experiment [13] (setting [21]) and 0.943 in experiment [13] (setting [18]). Besides, the figures for the cell count in experiment [13] (setting [19]) and in [13] (setting [20]) were 9430 and 9770, respectively. Also, in experiment [16], the z-score was 0.115 (inactive).

For the compound `CCC[C@@H]1CC2=CC(=O)CC[C@]2(C)[C@H]2CC[C@@]3(C)[C@@H](CC[C@@]3(O)CCC(=O)O)[C@H]12`, the remaining activity in experiment [4] was 116% (inactive). Moreover, the fold change in experiment [13] (setting [21]) is 0.926 (inactive); in experiment [13] (setting [18]), 0.977. In addition, the cell count in [13] (setting [19]) turned out to be 7340; in experiment [13] (setting [20]) it was 7920. In addition, the z-score in [16] is 0.06 (inactive).

For `CCC(Oc1ccc(Cl)cc1)C(=O)OC1CC2CCC(C1)N2C` (centres undefined), in experiment [4], the remaining activity is 88.1% (inactive). For the same compound, the fold change was 0.91 (inactive) in experiment [13] (setting [21]) and 1.03 in [13] (setting [18]). Also, the cell count in [13] (setting [19]) is 8430; in experiment [13] (setting [20]), 9270. Further, the z-score in experiment [16] is -0.285 (inactive).
